Lamin A splicing: changes lamin A minigene splicing in HeLa cells. HeLa LMNA splicing GFP/RFP minigene ratio, 48 h. Potency, µM (titrated, usually from 46.1 µM), without a hit: at the highest dose ratio change, negative = inhibition, usual class: inhibitors. hit rate 0.01% among 200,000; active = well fitted inhibition curve with a large enough effect in the signal ratio, with a control signal flat, not every such curve was filed as active; inconclusive = small, poorly fitted or top-dose-only effect, or effect the other way, or a change in a side signal; the % refers to the signal ratio; also: % is scaled to controls: 0 for no effect and ±100 for the full control effect
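Read-out is the ratio of GFP to DsRed2 object intensity, acquired by 488 nm laser-scanning cytometry on HeLa lamin A-EGFP minigene reporter cells. Compound incubation 48 hrs at 37 °C in Opti-MEM with 2% FBS; DMSO 0.5% final.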
HTT ATP protect: Huntington cell model cytoprotection by ATP luminescence | hit rate 0.14% among 230,000 | Potency, µM (doses to about 56.4 µM), inactives show cytoprotection (ATP increase), most hits filed as activators | PC12 HTT-Q103 induced, cytoprotection, ATP luminescence, 40 h; also: % of control where 0% means no effect; nearly all actives have a fitted effect of over 45% in size
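Rat PC12, Q103 Htt exon1-GFP fusion, ecdysone promoter; tebufenozide inducer 100 nM final; compound titration; qHTS, 1500 cells/well; ATPlite luminescent read.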
ALDH1A1 block: inhibitors of human aldehyde dehydrogenase 1A1 | hit rate 7.3% among 220,000 | AID 1030 | P00352 | Potency, µM (highest dose often 75.3 µM), without a hit: at the top dose activity, negative = inhibition, usual class: inhibitors | Purified ALDH1A1, NADH fluorescence, propionaldehyde substrate; active = well fitted inhibition curve with a large enough effect, not every such curve was filed as active; inconclusive = small, poorly fitted or top-dose-only effect, or another doubt; inactive = no such curve, though single readings can be large or run the other way;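 also: plate controls were no enzyme wells and a reference inhibitor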
Target sequence (P00352 whole entry, looked up): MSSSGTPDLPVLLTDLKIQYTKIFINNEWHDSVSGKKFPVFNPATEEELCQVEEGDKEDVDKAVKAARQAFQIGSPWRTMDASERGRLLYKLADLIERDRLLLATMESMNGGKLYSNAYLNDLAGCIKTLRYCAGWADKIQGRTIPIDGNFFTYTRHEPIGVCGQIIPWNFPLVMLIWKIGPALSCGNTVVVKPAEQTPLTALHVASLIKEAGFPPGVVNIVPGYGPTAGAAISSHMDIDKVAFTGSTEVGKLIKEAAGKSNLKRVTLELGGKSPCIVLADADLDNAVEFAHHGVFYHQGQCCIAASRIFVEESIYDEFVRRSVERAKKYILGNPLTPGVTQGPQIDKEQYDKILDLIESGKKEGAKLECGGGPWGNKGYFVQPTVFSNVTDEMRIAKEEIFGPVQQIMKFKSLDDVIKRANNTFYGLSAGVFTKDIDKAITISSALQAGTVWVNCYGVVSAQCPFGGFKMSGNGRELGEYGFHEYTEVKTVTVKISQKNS
HTT aggregate: reduces HttQ103-GFP aggregates in PC12 cells; PC12 HttQ103-GFP aggregates, Acumen cytometry, 40 h; hit rate 1.1% among 220,000; Potency, µM (top dose mostly 46.1 µM), inactives show top-dose activity change, negative = inhibition, actives largely listed as inhibitors; also: % is scaled to controls: 0 for no effect and ±100 for the full control effect; nearly all actives have a fitted effect of over 60% in size
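Huntingtin Q103 exon 1–GFP aggregates in induced PC12 cells (100 nM tebufenozide) were quantified by cytometry from lysates, with compounds dosed in titration.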
HPGD block: HPGD (human) dehydrogenase inhibition; Potency, µM, for the others: top-dose activity change, negative = inhibition, most hits filed as inhibitors; P15428; hit rate 4.3% among 150,000; AID 894; purified HPGD, NADH fluorescence kinetic, PGE2 substrate; active = well fitted inhibition curve with a large enough effect, not every such curve was filed as active; inconclusive = small, poorly fitted or top-dose-only effect, or another doubt; inactive = no such curve, though single readings can be large or run the other way; also: % is scaled to controls: 0 for no effect and ±100 for the full control effect
Target sequence (P15428 whole entry, looked up): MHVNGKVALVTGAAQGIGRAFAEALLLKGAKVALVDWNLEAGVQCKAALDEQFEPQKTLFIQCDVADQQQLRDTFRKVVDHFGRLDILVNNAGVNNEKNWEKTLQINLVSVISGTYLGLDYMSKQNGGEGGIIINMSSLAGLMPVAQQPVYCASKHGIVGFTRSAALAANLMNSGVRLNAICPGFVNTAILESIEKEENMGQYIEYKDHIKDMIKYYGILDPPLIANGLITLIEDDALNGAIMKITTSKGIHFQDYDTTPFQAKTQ
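NADH formation kinetics: reaction with 30 uM PGE2 and 1 mM NAD+ (final), 20 nM enzyme, Tris-HCl pH 8 with Tween 20, after 15 min compound preincubation at room temperature. Fluorescence change, last versus first of five reads.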
* hit, by the source's call; ? = inconclusive; . = no result shown; ! = a repeat was not active; [ ] = dose if it differs, or a comment. Hits are enriched below; roughly 8.8% of the tested compounds scored in any of these assays. Unless noted, calls follow the shape of the dose curve; as a rule, active = well fitted curve in the direction sought with a large enough effect; inconclusive = small, poorly fitted or top-dose-only effect, or another doubt; inactive = no such curve, though single readings can be large; an effect the other way counts as inactive or inconclusive. Potency is read from the fitted curve at half-maximal effect.

SMILES | Lamin A splicing | HTT ATP protect | ALDH1A1 block | HTT aggregate | HPGD block
Cn1c(Cc2csc(N)n2)nnc1SCC(=O)NC1CCCCC1 | 12.7% | -1.0% | ? | -4.6% | -9.3%
COc1ccc(CNC(=O)CC(c2ccc(OC)cc2)N2Cc3ccccc3C2=O)cc1 (configuration not stated) | 4.1%[46 µM] | . | . | . | .
COc1ccc(C)cc1NC(=O)C1CCN(S(=O)(=O)c2ccc3c(c2)CCCN3C(C)=O)CC1 | -10.6%[46 µM] | . | . | . | .
Cc1cc(C(=O)CN2C(=O)c3ccccc3S2(=O)=O)c(C)n1-c1ccccc1 | 8.1% | -108.1%[10 µM] | ? | -31.6% | -7.6%
CCOc1cc(/C=C2/NC(=O)N(Cc3ccccc3F)C2=O)ccc1O | 6.1% | -37.8%[10 µM] | 8.91µM* | -3.4% | -10.7%
Cc1cc(C(=O)NCc2ccccc2Cl)c2c(C)nn(-c3ccccc3)c2n1 | 5.8%[46 µM] | . | . | . | .
O=C1C=C(N(CCO)Cc2ccccc2)c2ccccc2C1=O | -6.7%[9.22 µM] | -160.7% | ? | 8.91µM* | .
CCn1c(-c2cc(-c3cc(C)ccc3C)nc3ccccc23)n[nH]c1=S | 4.5% | . | ? | 4.8% | -26.6%
O=C(NCc1ccco1)c1ccc(C(F)(F)F)cc1 | -14.0%[46 µM] | -40.0% | 4.0% | 11.7% | .
Cc1ccc(NC(=O)Cn2nnc(-c3ccccc3-n3cnnn3)n2)c(C)c1 | . | -17.2% | -4.6% | -16.2% | .
CCn1ccc2cc(S(=O)(=O)N3CCC(C(=O)NCc4ccc(OC(C)C)cc4)CC3)ccc21 | -13.8%[46 µM] | . | . | . | .
C[C@@H]1C[C@@]2(C)Oc3ccccc3[C@H]3OC[C@]1(COC(=O)Nc1ccccc1)[C@@H](C)[C@@H]32 | . | -10.6% | . | . | .
O=C(Cn1nnc(-c2ccccc2F)n1)NCc1ccco1 | . | -20.8% | -6.3% | -7.7% | .
CN(CC(=O)Nc1ccc(Cl)cc1)c1ccc(S(=O)(=O)N2CCCCC2)cc1[N+](=O)[O-] | ? | 2.7%[10 µM] | 11.2µM* | -26.5% | -13.9%
O=C(c1cccc(F)c1)N1CCC2(CCCN(c3cccc(-c4ccccc4)c3)C2)CC1 | . | -49.1% | 11.2µM* | . | -14.4%
COC(=O)c1ccc(N2C(=O)CC(N3CCN(C(=O)c4ccco4)CC3)C2=O)cc1 (configuration not stated) | -8.9% | 4.7%[10 µM] | 12.6µM* | 9.0% | -1.1%
COc1ccccc1NC1SC(=O)N(c2ccccc2)C1=O (configuration not stated) | ? | -3.7%[10 µM] | 5.01µM* | 5.6% | -7.6%
CC1=CN2C(=N)/C(=C/c3cn(CCCOc4ccccc4C)c4ccccc34)C(=O)N=C2S1 | 3.1% | -15.1%[10 µM] | ? | -12.6% | ?
Cc1cccc(CN2CCc3c(OCC(=O)N4CCCc5ccccc54)cccc3C2=O)c1 | ? | -9.3%[10 µM] | 15.8µM* | ? | -24.8%
CS(=O)(=O)N1CCC[C@@]2(CCN(C(=O)Nc3cccc(C#N)c3)C2)C1 | . | 0.4% | 6.8% | . | -9.9%
COc1ccc(NC(=O)CSC2=NCCN2)cc1 | 27.9%[9.22 µM] | -9.5% | -8.9% | -0.6% | .
C[C@@H](Oc1ccc(Oc2cnc3ccc(Cl)cc3n2)cc1)C(=O)O | ? | . | ? | . | 17.8µM*
CC(=O)NC1C(=O)N(Cc2ccccc2)c2ccc(Br)cc21 (configuration not stated) | . | 9.5%[10 µM] | . | 25.7%[9.22 µM] | .
CCS(=O)(=O)c1ccc2oc(SCC(=O)NC3CCCC(C)C3C)nc2c1 (configuration not stated) | -19.5% | -81.3%[10 µM] | 2.6% | ? | 31.6µM*
CC(C)(C)C(=O)/C(=C\c1ccc([N+](=O)[O-])cc1)n1cncn1 | ? | ? | -11.4% | 5.01µM* | ?
SMILES | Lamin A splicing | HTT ATP protect | ALDH1A1 block | HTT aggregate | HPGD block
CCc1c(C)sc(NC(=O)C2CCCCC2C(=O)O)c1C(N)=O (configuration not stated) | 8.4% | -23.1% | 1.58µM* | -2.1% | 3.98µM*
Cc1cccc(NC(=O)c2cc(S(=O)(=O)c3ccccc3)ccc2Cl)c1 | -11.5% | -26.0% | ? | -25.4% | -13.7%
O=C(CSc1ncnc2nc[nH]c12)Nc1ccccc1C(F)(F)F | 4.1% | 12.1% | -0.3% | 21.9% | 8.91µM*
COCCNC(=O)/C(C#N)=C/c1ccc(O)cc1 | . | -10.0%[10 µM] | . | -30.5%[9.22 µM] | .
NC1=Nc2cccc3cccc1c23 | . | -77.4% | 3.4% | ? | .
CN1CCc2c(OCC(=O)N3CCCc4ccccc43)cccc2C1=O | -25.3%[46 µM] | 33.0% | ? | -0.2% | .
CC(C)c1[nH]nc2c1C(C1C=CCCC1)C(C#N)=C(N)O2 (configuration not stated) | ? | -22.4%[10 µM] | 14.1µM* | -6.3%[9.22 µM] | .
S=C(NCc1ccco1)Nc1ccc(Cl)c(Cl)c1 | ? | -52.9% | 25.1µM* | ? | 3.16µM*
O=C(COc1ccc(Cl)cc1Cl)NC(=O)N1CCCCC1 | 10.3% | -7.7% | 4.0% | ? | 15.8µM*
Cn1cnnc1SCC(=O)Nc1sc2c(c1C(N)=O)CCC2 | -0.8% | -12.1% | ? | -20.2% | 17.8µM*
COCCNC(=O)/C(C#N)=C/c1cccc(/C=C(\C#N)C(=O)NCCOC)c1 | ? | . | ? | 12.3% | 25.1µM*
O=C1C=C(NNC(=O)c2ccncc2)CC(c2ccccc2)C1 (configuration not stated) | 2.7%[46 µM] | -1.0% | 8.91µM* | 9.2% | .
CCNc1ccc(Br)cc(C(=O)/C=C/c2ccc(Cl)cc2Cl)c1=O | ? | -13.2%[10 µM] | ? | 30.1% | 22.4µM*
COc1ccc(Cn2ccnc2SCC(=O)NCc2ccccc2)cc1 | -7.8%[46 µM] | . | . | . | .
O=S(=O)(c1cnc(Cl)c(Cl)c1)N1CCCc2ccccc21 | -6.5% | -24.7%[10 µM] | 3.16µM* | 0.2% | -13.0%
CCCCCCCCCn1c2c(c(=N)c3c1CCC3)CCC2 | ? | -51.7%[10 µM] | -10.2% | 1.26µM* | 6.7%
CN1C(=O)S/C(=C/c2cccn2-c2cccc(C(=O)O)c2)C1=O | -4.7%[1.84 µM] | -8.3% | -11.3% | -3.5%[9.22 µM] | .
CN(C)c1nc(N/N=C/c2c[nH]c3ccccc23)nc(N2CCOCC2)n1 | . | ? | 18.9µM* | -3.4% | .
CCOC(=O)C1=C(Cc2ccc(Cl)cc2)C(=O)c2ccccc2C1=O | ? | -70.3% | ? | 19.2% | 3.55µM*

Screening results (PubChem BioAssay)
